Data reported in PubChem BioAssay (NCI).
This is part of a sample that, as a whole, favours compounds with a hit. Of some 79,000 tested, about 15% had one in any assay. Values without a mark were called inactive. Active and inactive are the calls of the source. Rule as the data show it: active = growth inhibition above about 70%; inactive = the rest.

Tests used:
[1] = NCI Yeast Anticancer Drug Screen. Data for the rad50 strain (AID 155);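 also: 0% = growth of vehicle-only cultures of the same strain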; settings: S. cerevisiae rad50 strain growth inhibition, active compounds read high
Outline: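 Vehicle-treated cultures provide the reference for the growth inhibition reported for compound-exposed, repair-deficient yeast.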

[2] = NCI Yeast Anticancer Drug Screen. Data for the mec2-1 strain (AID 157); settings: S. cerevisiae mec2-1 strain, active compounds read high
Outline: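 Yeast mec2-1 mutant treated with compound. Readout: growth inhibition vs vehicle controls.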

[3] = NCI Yeast Anticancer Drug Screen. Data for the sgs1 mgt1 strain (AID 161);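 also: 0% = growth of cultures given vehicle only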; settings: S. cerevisiae sgs1 mgt1 strain, active compounds read high
Outline: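 Read-out: growth inhibition vs vehicle controls. Cells: mutant yeast strain deficient in DNA damage repair.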

[4] = NCI Yeast Anticancer Drug Screen. Data for the cln2 rad14 strain (AID 165);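 also: 0% = growth equal to vehicle treated cultures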; settings: S. cerevisiae cln2 rad14 strain, active compounds read high
Outline: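 cln2 rad14 yeast strain; compound exposure; growth inhibition read vs vehicle controls.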

[5] = NCI Yeast Anticancer Drug Screen. Data for the bub3 strain (AID 167); settings: S. cerevisiae bub3 mutant strain, active compounds read high
Outline: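 Mutant yeast screening strain plus compound; vehicle-treated cultures serve as the 0% inhibition reference.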

[6] = NCI Yeast Anticancer Drug Screen. Data for the mlh1 rad18 strain (AID 175); settings: S. cerevisiae mlh1 rad18 strain growth inhibition, active compounds read high
Outline: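 Yeast w/ defined DNA-repair lesions; compound exposure; growth vs vehicle controls → % inhibition.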

[7] = at 5.0 µM (retest, dose inferred, filed as 0.5)
[8] = at 50.0 µM (retest, dose inferred, filed as 5.0)

## O=C1c2ccccc2Cc2cc(O)ccc21
[1]; [7]
  growth inhibition: 29%
[1]; [8]
  growth inhibition: 94% (active)
[1]; at 50.0 µM
  growth inhibition: 47.5%
[2]; [7]
  growth inhibition: 13%
[2]; [8]
  growth inhibition: 92% (active)
[2]; at 50.0 µM
  growth inhibition: 48.4%
[3]; [7]
  growth inhibition: 8%
[3]; [8]
  growth inhibition: 91% (active)
[3]; at 50.0 µM
  growth inhibition: 45%
[4]; [7]
  growth inhibition: 4%
[4]; [8]
  growth inhibition: 88% (active)
[4]; at 50.0 µM
  growth inhibition: 82.5% (active)
[5]; [7]
  growth inhibition: 2%
[5]; [8]
  growth inhibition: 89% (active)
[5]; at 50.0 µM
  growth inhibition: 88.6% (active)
[6]; [7]
  growth inhibition: 10%
[6]; [8]
  growth inhibition: 92% (active)
[6]; at 50.0 µM
  growth inhibition: 91.3% (active)

## CC(C)(C)CC(=O)O
[1]; [7]
  growth inhibition: 8%
[1]; [8]
  growth inhibition: 9%
[1]; at 50.0 µM
  growth inhibition: 5.05%
[2]; [7]
  growth inhibition: 5%
[2]; [8]
  growth inhibition: 3%
[2]; at 50.0 µM
  growth inhibition: 18.1%
[3]; [7]
  growth inhibition: -5%
[3]; [8]
  growth inhibition: 2%
[3]; at 50.0 µM
  growth inhibition: 29.1%
[4]; [7]
  growth inhibition: -2%
[4]; [8]
  growth inhibition: -4%
[4]; at 50.0 µM
  growth inhibition: 27.1%
[5]; [7]
  growth inhibition: 2%
[5]; [8]
  growth inhibition: 13%
[5]; at 50.0 µM
  growth inhibition: 26.9%
[6]; [7]
  growth inhibition: 7%
[6]; [8]
  growth inhibition: 8%
[6]; at 50.0 µM
  growth inhibition: -2.2%

## O=C(N/N=C/c1ccc2c(c1)OCO2)c1ccc([N+](=O)[O-])cc1
[1]; [7]
  growth inhibition: 3%
[1]; [8]
  growth inhibition: 2%
[1]; at 50.0 µM
  growth inhibition: 5.35%
[2]; [7]
  growth inhibition: -14%
[2]; [8]
  growth inhibition: -15%
[2]; at 50.0 µM
  growth inhibition: 14.5%
[3]; [7]
  growth inhibition: 8%
[3]; [8]
  growth inhibition: 7%
[3]; at 50.0 µM
  growth inhibition: 14.8%
[4]; [7]
  growth inhibition: 4%
[4]; [8]
  growth inhibition: 5%
[4]; at 50.0 µM
  growth inhibition: 30.7%
[5]; [7]
  growth inhibition: 0%
[5]; [8]
  growth inhibition: 16%
[5]; at 50.0 µM
  growth inhibition: 0.25%
[6]; [7]
  growth inhibition: 3%
[6]; [8]
  growth inhibition: 13%
[6]; at 50.0 µM
  growth inhibition: 57%

## COc1ccc(-c2cn(-c3ccccc3)c3ncnc(N)c23)cc1
[1]; [7]
  growth inhibition: 5%
[1]; [8]
  growth inhibition: 18%
[1]; at 50.0 µM
  growth inhibition: 24.1%
[2]; [7]
  growth inhibition: 5%
[2]; [8]
  growth inhibition: 23%
[2]; at 50.0 µM
  growth inhibition: 11.8%
[3]; [7]
  growth inhibition: 10%
[3]; [8]
  growth inhibition: 52%
[3]; at 50.0 µM
  growth inhibition: 79.5% (active)
[4]; [7]
  growth inhibition: 1%
[4]; [8]
  growth inhibition: 0%
[4]; at 50.0 µM
  growth inhibition: 33.8%
[5]; [7]
  growth inhibition: 2%
[5]; [8]
  growth inhibition: 9%
[5]; at 50.0 µM
  growth inhibition: -15.4%
[6]; [7]
  growth inhibition: -2%
[6]; [8]
  growth inhibition: 14%
[6]; at 50.0 µM
  growth inhibition: 17.6%

## COc1cc(C)c2sc3ccccc3c(=O)c2c1NCCCN(C)C
[1]; [7]
  growth inhibition: 1%
[1]; [8]
  growth inhibition: 51%
[1]; at 50.0 µM
  growth inhibition: 72.3% (active)
[2]; [7]
  growth inhibition: -4%
[2]; [8]
  growth inhibition: -6%
[2]; at 50.0 µM
  growth inhibition: 37%
[3]; [7]
  growth inhibition: -2%
[3]; [8]
  growth inhibition: 58%
[3]; at 50.0 µM
  growth inhibition: 70.3% (active)
[4]; [7]
  growth inhibition: -4%
[4]; [8]
  growth inhibition: 51%
[4]; at 50.0 µM
  growth inhibition: 14.6%
[5]; [7]
  growth inhibition: 0%
[5]; [8]
  growth inhibition: 53%
[5]; at 50.0 µM
  growth inhibition: 27.1%
[6]; [7]
  growth inhibition: -3%
[6]; [8]
  growth inhibition: 54%
[6]; at 50.0 µM
  growth inhibition: 95.3% (active)

## c1ccc(CN(CCCOc2ccccc2)Cc2ccccc2)cc1
[1]; [7]
  growth inhibition: 2%
[1]; [8]
  growth inhibition: 25%
[1]; at 50.0 µM
  growth inhibition: 56.4%
[2]; [7]
  growth inhibition: -4%
[2]; [8]
  growth inhibition: 53%
[2]; at 50.0 µM
  growth inhibition: 29.9%
[3]; [7]
  growth inhibition: 5%
[3]; [8]
  growth inhibition: 85% (active)
[3]; at 50.0 µM
  growth inhibition: 76.5% (active)
[4]; [7]
  growth inhibition: 3%
[4]; [8]
  growth inhibition: 15%
[4]; at 50.0 µM
  growth inhibition: 72.3% (active)
[5]; [7]
  growth inhibition: 15%
[5]; [8]
  growth inhibition: 71% (active)
[5]; at 50.0 µM
  growth inhibition: 79.8% (active)
[6]; [7]
  growth inhibition: 25%
[6]; [8]
  growth inhibition: 77% (active)
[6]; at 50.0 µM
  growth inhibition: 80.5% (active)

## Nc1ncnc2c1ncn2C1OCC(O)C1O (stereo not given)
[1]; [7]
  growth inhibition: 24%
[1]; [8]
  growth inhibition: 66%
[1]; at 50.0 µM
  growth inhibition: 81.6% (active)
[2]; [7]
  growth inhibition: 33%
[2]; [8]
  growth inhibition: 68%
[2]; at 50.0 µM
  growth inhibition: 78.2% (active)
[3]; [7]
  growth inhibition: 20%
[3]; [8]
  growth inhibition: 74% (active)
[3]; at 50.0 µM
  growth inhibition: 72.9% (active)
[4]; [7]
  growth inhibition: 29%
[4]; [8]
  growth inhibition: 58%
[4]; at 50.0 µM
  growth inhibition: 64.5%
[5]; [7]
  growth inhibition: 20%
[5]; [8]
  growth inhibition: 82% (active)
[5]; at 50.0 µM
  growth inhibition: 82.7% (active)
[6]; [7]
  growth inhibition: 21%
[6]; [8]
  growth inhibition: 86% (active)
[6]; at 50.0 µM
  growth inhibition: 82.2% (active)

## NNC(=O)c1ccccc1SSc1ccccc1C(=O)NN
[1]; [7]
  growth inhibition: 82% (active)
[1]; [8]
  growth inhibition: 99% (active)
[1]; at 50.0 µM
  growth inhibition: 99.3% (active)
[2]; [7]
  growth inhibition: 81% (active)
[2]; [8]
  growth inhibition: 99% (active)
[2]; at 50.0 µM
  growth inhibition: 99.7% (active)
[3]; [7]
  growth inhibition: 74% (active)
[3]; [8]
  growth inhibition: 99% (active)
[3]; at 50.0 µM
  growth inhibition: 99.7% (active)
[4]; [7]
  growth inhibition: 51%
[4]; [8]
  growth inhibition: 99% (active)
[4]; at 50.0 µM
  growth inhibition: 98.7% (active)
[5]; [7]
  growth inhibition: 98% (active)
[5]; [8]
  growth inhibition: 99% (active)
[5]; at 50.0 µM
  growth inhibition: 99.1% (active)
[6]; [7]
  growth inhibition: 71% (active)
[6]; [8]
  growth inhibition: 99% (active)
[6]; at 50.0 µM
  growth inhibition: 99.4% (active)

## CCOC(=O)c1ccc(O)c(C=O)c1
[1]; [7]
  growth inhibition: -103%
[1]; [8]
  growth inhibition: 90% (active)
[1]; at 50.0 µM
  growth inhibition: 99.2% (active)
[2]; [7]
  growth inhibition: -29%
[2]; [8]
  growth inhibition: 98% (active)
[2]; at 50.0 µM
  growth inhibition: 99.6% (active)
[3]; [7]
  growth inhibition: -35%
[3]; [8]
  growth inhibition: 98% (active)
[3]; at 50.0 µM
  growth inhibition: 99.3% (active)
[4]; [7]
  growth inhibition: -28%
[4]; [8]
  growth inhibition: 98% (active)
[4]; at 50.0 µM
  growth inhibition: 99% (active)
[5]; [7]
  growth inhibition: -49%
[5]; [8]
  growth inhibition: 98% (active)
[5]; at 50.0 µM
  growth inhibition: 98.6% (active)
[6]; [7]
  growth inhibition: -83%
[6]; [8]
  growth inhibition: 98% (active)
[6]; at 50.0 µM
  growth inhibition: 99.5% (active)

## Oc1ccc(SCc2cc(O)ccc2O)cc1
[1]; [7]
  growth inhibition: 9%
[1]; [8]
  growth inhibition: 93% (active)
[1]; at 50.0 µM
  growth inhibition: 86% (active)
[2]; [7]
  growth inhibition: 8%
[2]; [8]
  growth inhibition: 73% (active)
[2]; at 50.0 µM
  growth inhibition: 91.2% (active)
[3]; [7]
  growth inhibition: -17%
[3]; [8]
  growth inhibition: 48%
[3]; at 50.0 µM
  growth inhibition: 84.5% (active)
[4]; [7]
  growth inhibition: -13%
[4]; [8]
  growth inhibition: 69%
[4]; at 50.0 µM
  growth inhibition: 66%
[5]; [7]
  growth inhibition: -26%
[5]; [8]
  growth inhibition: 73% (active)
[5]; at 50.0 µM
  growth inhibition: 86.7% (active)
[6]; [7]
  growth inhibition: 10%
[6]; [8]
  growth inhibition: 86% (active)
[6]; at 50.0 µM
  growth inhibition: 82.1% (active)
